From PubChem BioAssay (EPA / NIEHS)
“And” between values parts separate entries of the source, which are not always exact repeats. Equal values may be shown once. Some compounds were tested as several samples or in several runs, with calls that do not always agree. The source made the active and inactive calls. Rule for the calls: active = hit-call score of the fitted dose curve at least 0.9, where 1 is the maximum; inactive = score below 0.9.

Columns and labels:
[1] = read-out: Transforming growth factor beta 1 (TGFb1), TGFB1 (gene 7040); assay: BSK_KF3CT_TGFb1: BioMAP Diversity Plus: KF3CT Assay for Transforming growth factor beta 1 (TGFb1) Biomarker Activity (AID 2283072); settings: primary human keratinocytes with fibroblasts; actives raise or lower the signal
Procedure, shortened: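 Primary human skin cells (keratinocytes, foreskin fibroblasts) were co-cultured, exposed to test chemical and sampled at 24 h. TGF-b1 levels were measured by ELISA and fitted bidirectionally relative to DMSO.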

[2] = read-out: C-C motif chemokine 2 (Homo sapiens) (UniProt P13500); assay: BSK_KF3CT_MCP1: BioMAP Diversity Plus: KF3CT Assay for Monocyte Chemoattractant Protein 1 (MCP1/CCL2) Biomarker Activity (AID 2283073); settings: primary human keratinocytes with fibroblasts; actives raise or lower the signal
Procedure, shortened: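 Biomarker MCP-1 is measured by ELISA in primary human keratinocytes co-cultured with foreskin fibroblasts, 24 h after chemical treatment; DMSO serves as the negative control and activity baseline.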

[3] = read-out: Matrix Metallopeptidase 9 (MMP9), MMP9 (gene 4318); assay: BSK_KF3CT_MMP9: BioMAP Diversity Plus: KF3CT Assay for Matrix Metallopeptidase 9 (MMP9) Biomarker Activity (AID 2283074); settings: primary human keratinocytes with fibroblasts; actives raise or lower the signal;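 for AC50: MMP9 protein level quantified by ELISA in the co-culture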
Procedure, shortened: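 Human keratinocyte/foreskin fibroblast co-culture; compound added; 24 h; MMP-9 by ELISA; bidirectional fit vs DMSO baseline.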

[4] = read-out: urokinase plasminogen activator (uPA), PLAU (gene 5328); assay: BSK_KF3CT_uPA: BioMAP Diversity Plus: KF3CT Assay for urokinase plasminogen activator (uPA) Biomarker Activity (AID 2283075); settings: primary human keratinocytes with fibroblasts; actives raise or lower the signal
Procedure, shortened: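 ELISA readout of uPA, analyzed for signal gain or loss relative to DMSO, from a human primary keratinocyte–foreskin fibroblast co-culture measured 24 h after chemical treatment.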

CD40, CD40 (gene 958) [5] = assay: BSK_LPS_CD40: BioMAP Diversity Plus: LPS Assay for CD40 Biomarker Activity (AID 2283076); settings: primary human HUVEC with PBMC; actives raise or lower the signal
Procedure, shortened: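 Using a multiplexed primary human co-culture (umbilical vein endothelium plus PBMC), CD40 was read by ELISA 24 h after dosing, with cytotoxicity tracked by sulforhodamine B staining of parallel cultures and activity fitted bidirectionally versus DMSO.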

[6] = read-out: E-selectin (Homo sapiens) (UniProt P16581); assay: BSK_LPS_Eselectin: BioMAP Diversity Plus: LPS Assay for Eselectin Biomarker Activity (AID 2283077); settings: primary human HUVEC with PBMC; actives raise or lower the signal
Procedure, shortened: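 Dose chemical onto LPS-driven HUVEC/PBMC co-culture; after 24 h, run ELISA for E-selectin; fit up- and down-going responses relative to DMSO control.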

[7] = BSK_LPS_SRB: Viability Assessment in the BioMAP Diversity Plus: LPS Assay (AID 2283079); settings: primary human HUVEC with PBMC;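 note: total protein by sulforhodamine B absorbance as a cytotoxicity measure; measured one day after compound addition; fitted in both directions against DMSO so loss or gain of signal counts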
Procedure, shortened: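 Cytotoxicity endpoint in human endothelial–PBMC co-culture: 24 h exposure, then SRB (0.1%) staining, 560 nm read.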

[8] = read-out: Interleukin-1 alpha (IL1a), IL1A (gene 3552); assay: BSK_LPS_IL1a: BioMAP Diversity Plus: LPS Assay for Interleukin-1 alpha (IL1a) Biomarker Activity (AID 2283080); settings: primary human HUVEC with PBMC; actives raise or lower the signal
Procedure, shortened: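 Primary human HUVEC and PBMC co-culture stimulated with LPS is dosed and harvested at 24 h. Both increases and decreases in ELISA-measured IL-1a are scored relative to DMSO.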

[9] = read-out: Monocyte Chemoattractant Protein-1 (MCP1), CCL2 (gene 6347); assay: BSK_LPS_MCP1: BioMAP Diversity Plus: LPS Assay for Monocyte Chemoattractant Protein-1 (MCP1) Biomarker Activity (AID 2283081); settings: primary human HUVEC with PBMC; actives raise or lower the signal;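 for AC50: secreted MCP-1 protein quantified by ELISA in culture supernatant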
Procedure, shortened: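 Values derive from bidirectional fitting against DMSO of ELISA-measured MCP-1 in a human primary endothelial and mononuclear cell co-culture, 24 h after chemical addition under LPS activation.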

[10] = BSK_LPS_PGE2: BioMAP Diversity Plus: LPS Assay for Prostaglandin E2 (PGE2) Biomarker Activity (AID 2283082); settings: primary human HUVEC with PBMC; actives raise or lower the signal
Procedure, shortened: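 LPS-activated HUVEC/PBMC co-culture; cmpd dosed, 24 h; PGE2 by ELISA; bidirectional fit vs DMSO; SRB (0.1%, TCA-fixed, 560 nm) in parallel plates for overt cytotox.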

[11] = read-out: Macrophage colony-stimulating factor (MCSF), CSF1 (gene 1435); assay: BSK_LPS_MCSF: BioMAP Diversity Plus: LPS Assay for Macrophage colony-stimulating factor (MCSF) Biomarker Activity (AID 2283083); settings: primary human HUVEC with PBMC; actives raise or lower the signal
Procedure, shortened: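 Bidirectional fit versus DMSO of ELISA-measured M-CSF in co-cultured human umbilical vein endothelial cells and PBMC, sampled 24 h after dosing.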

[12] = read-out: Tissue Factor, F3 (gene 2152); assay: BSK_LPS_TissueFactor: BioMAP Diversity Plus: LPS Assay for Tissue Factor Biomarker Activity (AID 2283084); settings: primary human HUVEC with PBMC; actives raise or lower the signal
Procedure, shortened: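 Read-out: CD142 ELISA, 24 h. System: LPS-driven human endothelial/PBMC co-culture. Analysis: up- or down-signal fitted against DMSO.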

[13] = read-out: Tumor necrosis factor (Homo sapiens) (UniProt P01375); assay: BSK_LPS_TNFa: BioMAP Diversity Plus: LPS Assay for Tumour Necrosis Factor alpha (TNFa) Biomarker Activity (AID 2283085); settings: primary human HUVEC with PBMC; actives raise or lower the signal
Procedure, shortened: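 Read-out is ELISA of TNFa in primary human endothelial cell–PBMC co-cultures at 24 h after compound. Activity in either direction was fitted against DMSO.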

[14] = read-out: Vascular cell adhesion molecule 1 (VCAM1), VCAM1 (gene 7412); assay: BSK_LPS_VCAM1: BioMAP Diversity Plus: LPS Assay for Vascular cell adhesion molecule 1 (VCAM1) Biomarker Activity (AID 2283086); settings: primary human HUVEC with PBMC; actives raise or lower the signal
Procedure, shortened: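 HUVEC + PBMC co-culture, LPS system; compound 24 h; VCAM-1 by ELISA; bidirectional fit vs DMSO control; parallel SRB (0.1%, TCA-fixed, 560 nm) for cytotoxicity.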

CD38, CD38 (gene 952) = assay: BSK_SAg_CD38: BioMAP Diversity Plus: SAg Assay for CD38 Biomarker Activity (AID 2283087); settings: primary human HUVEC with PBMC; actives raise or lower the signal
Procedure, shortened: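 Human HUVEC plus PBMC co-culture stimulated with superantigen; CD38 measured by ELISA 24 h after chemical dosing. Fluorescence read-out, bidirectional fit against DMSO; cytotoxicity tracked in parallel by SRB and Alamar Blue.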

CD40, CD40 (gene 958) [15] = assay: BSK_SAg_CD40: BioMAP Diversity Plus: SAg Assay for CD40 Biomarker Activity (AID 2283088); settings: primary human HUVEC with PBMC; actives raise or lower the signal
Procedure, shortened: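 Endpoint derived by fitting increases or decreases versus DMSO controls. CD40 is detected by fluorescence ELISA in a human vascular co-culture of endothelium and PBMC at 24 h.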

CD69, CD69 (gene 969) = assay: BSK_SAg_CD69: BioMAP Diversity Plus: SAg Assay for CD69 Biomarker Activity (AID 2283089); settings: primary human HUVEC with PBMC; actives raise or lower the signal;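 for AC50: cell surface CD69 protein quantified by ELISA with fluorescence detection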
Procedure, shortened: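 ELISA, fluorescence read-out: CD69 on human umbilical vein endothelial cell + PBMC co-culture, 24 h post-dosing. Gain or loss of signal fitted bidirectionally against DMSO baseline.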

[16] = read-out: Monocyte Chemoattractant Protein-1 (MCP1), CCL2 (gene 6347); assay: BSK_SAg_MCP1: BioMAP Diversity Plus: SAg Assay for Monocyte Chemoattractant Protein-1 (MCP1) Biomarker Activity (AID 2283090); settings: primary human HUVEC with PBMC; actives raise or lower the signal
Procedure, shortened: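 MCP-1 levels in the endothelial–PBMC SAg co-culture were quantified by ELISA at 24 h post-dosing; both increases and decreases versus DMSO scored. Cytotoxicity monitored by SRB total protein in parallel cultures.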

Measured: AC50

Tumor necrosis factor (Homo sapiens), sequence (P01375 whole entry, looked up): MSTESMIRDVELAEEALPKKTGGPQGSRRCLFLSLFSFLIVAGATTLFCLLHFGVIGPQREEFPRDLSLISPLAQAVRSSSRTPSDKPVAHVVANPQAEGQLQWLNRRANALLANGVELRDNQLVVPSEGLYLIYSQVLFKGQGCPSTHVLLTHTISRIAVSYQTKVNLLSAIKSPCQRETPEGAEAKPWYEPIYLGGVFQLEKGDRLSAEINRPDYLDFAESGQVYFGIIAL
E-selectin (Homo sapiens), sequence (P16581 whole entry, looked up): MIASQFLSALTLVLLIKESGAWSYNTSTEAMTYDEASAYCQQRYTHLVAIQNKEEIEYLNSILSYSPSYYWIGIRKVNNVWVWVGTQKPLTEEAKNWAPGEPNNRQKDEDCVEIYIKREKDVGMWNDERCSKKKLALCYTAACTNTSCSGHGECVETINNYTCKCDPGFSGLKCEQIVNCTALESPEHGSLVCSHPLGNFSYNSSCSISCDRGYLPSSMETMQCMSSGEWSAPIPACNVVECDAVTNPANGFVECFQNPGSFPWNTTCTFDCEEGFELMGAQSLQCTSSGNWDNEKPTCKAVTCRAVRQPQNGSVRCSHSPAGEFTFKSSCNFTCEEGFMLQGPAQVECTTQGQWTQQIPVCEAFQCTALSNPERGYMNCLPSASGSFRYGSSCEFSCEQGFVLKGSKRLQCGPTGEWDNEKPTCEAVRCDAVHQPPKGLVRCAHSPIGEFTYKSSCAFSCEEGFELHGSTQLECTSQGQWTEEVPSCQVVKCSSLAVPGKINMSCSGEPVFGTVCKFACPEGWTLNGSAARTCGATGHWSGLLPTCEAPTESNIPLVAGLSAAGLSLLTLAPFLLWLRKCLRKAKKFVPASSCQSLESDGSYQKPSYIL

OCCC(F)(F)C(F)(F)C(F)(F)C(F)(F)C(F)(F)C(F)(F)C(F)(F)C(F)(F)F
inactive: [1] | [2] | [3] | [4] | CD40, CD40 (gene 958) [5] | [6] | [7] | [8] | [9] | [10] | [11] | [12] | [13] | CD38, CD38 (gene 952) | CD40, CD40 (gene 958) [15] | CD69, CD69 (gene 969) | [16]
active: [2] 20.1 µM and 18 µM | [3] 13.6 µM and 12.2 µM | [4] 17.1 µM and 19.1 µM | CD40, CD40 (gene 958) [5] 30.6 µM and 29.1 µM | [6] 40 µM and 30 µM | [7] 15.8 µM and 17.4 µM | [8] 18.7 µM and 23.8 µM | [9] 30.8 µM and 21.8 µM | [11] 43.2 µM and 5.95 µM | [12] 45.6 µM | [13] 47.6 µM | [14] 24.3 µM and 33.3 µM and 18.8 µM | CD38, CD38 (gene 952) 29.1 µM and 27.8 µM | CD40, CD40 (gene 958) [15] 29.1 µM and 23.8 µM | CD69, CD69 (gene 969) 26 µM and 38.3 µM | [16] 43 µM and 23.1 µM
